# Test results taken from PubChem BioAssay.
# Target: Calmodulin-1 (Homo sapiens) (UniProt P0DP23)
# Assay: calcium-bound CALM1 binders on microarrays, profiling panel, artefact control for SMM control-protein annotation, biochemical, small-molecule microarray, Cy5-labelled CALM1, plus calcium (AID 1112);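 also: score merges spot fluorescence with signal to noise from triplicate slides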
# Conditions: Cy5-CALM1 binding fluorescence, higher = more signal
row,SMILES,composite z-score
1,O=C1O[C@@H](c2ccccc2)[C@@H](c2ccccc2)N2[C@@H](c3ccc(O)cc3)[C@]3(C(=O)Nc4ccc(C#CC5=CCCCC5)cc43)[C@@H](C(=O)NC[C@H](O)c3ccccc3)[C@H]12,0.293
2,NC(=O)NCC#Cc1ccc2c(c1)[C@]1(C(=O)N2)[C@H](C(=O)NC[C@H](O)c2ccccc2)[C@H]2C(=O)O[C@H](c3ccccc3)[C@H](c3ccccc3)N2[C@@H]1c1ccc(OCCO)cc1,0.541
3,CC(C)N1CC=CC23O[C@@H]4C=CCOC(=O)[C@@H]4[C@H]2C(=O)N(CCCO)[C@@H]3C1=O (some centres undefined),0.731
4,N#Cc1ccc(C(O)C2C=CC3C(=O)N(c4ccccc4)C(=O)C3N2Nc2ccccc2)cc1 (centres undefined),0.492
5,CCCCN1CC=CC23O[C@@H]4/C=C\CCC(C)OC(=O)C4[C@H]2C(=O)N(C(CO)C(C)C)[C@@H]3C1=O (some centres undefined),-0.926
6,C=CCN1Cc2ccccc2[C@H]2OC(c3ccc(OCCCO)cc3)=N[C@@]2(CC=C)C1=O,1.43
7,CC(CO)N1C(=O)[C@@H]2[C@H]3C(=O)OCC=C[C@H]3OC23C=CCN(CCN2CCOCC2)C(=O)[C@@H]13 (some centres undefined),-1.55
8,CCCCCCc1nc(-c2cc(C)c(OC)c(C)c2)c(C)c2c1[Si](C(C)C)(C(C)C)OC2,0.34
9,C=C(COC)/C(=C/C[C@H](OC(=O)c1ccncc1)c1ccccc1OCCO)c1cnc2ccccc2c1,-0.857
10,CO[C@H]1O[C@H](CO)[C@@H](OC(=O)Nc2ccc3c(c2)OCO3)[C@H](OC(=O)c2cc3ccccc3[nH]2)[C@H]1OC(=O)c1cc2ccccc2[nH]1,-0.83
11,O=C1N(Cc2ccccc2)c2ccccc2[C@@H]2OC(c3ccc(OCCCO)cc3)=N[C@]12Cc1ccccc1,-0.338
12,CCOC(=O)c1ccc(NC(=O)O[C@H]2[C@H](OC(=O)Nc3ccc4c(c3)OCO4)[C@@H](OC(=O)Nc3ccc4c(c3)OCO4)[C@@H](OC)O[C@@H]2CO)cc1,-0.393
13,C=CCC(OC(C)=O)[C@@H]1[C@@H](N(Cc2cccc3ccccc23)C(=O)Cc2ccc(OC)cc2)c2cc(OCCCO)ccc2N1C(=O)c1ccc2ccccc2n1 (some centres undefined),0.259
14,COCCCNC(=O)[C@@]1(Cc2ccccc2CN=[N+]=[N-])N=C(c2ccc(OCCCO)cc2)O[C@H]1c1ccccc1,0.475
15,COC(=O)[C@@]1(Cc2ccccc2)[C@H]2c3cc(C(=O)N(C)C)n(CCc4ccc(O)c(OC)c4)c3C[C@H]2CN1C(=O)c1ccccc1,-0.136
16,CN1C(=O)C2C=CC(C(O)COCc3ccccc3)N(N(c3ccccc3)c3ccccc3)C2C1=O (centres undefined),0.667
17,CC(c1ccccc1)C(O)C1C=CC2C(=O)N(c3ccccc3)C(=O)C2N1Nc1ccc([N+](=O)[O-])cc1 (centres undefined),0.328
18,[N-]=[N+]=NCc1ccccc1[C@H]1OC(c2ccc(OCCCO)cc2)=N[C@@]1(CCS(=O)(=O)c1ccccc1)C(=O)N1CCCCC1,0.735
19,[N-]=[N+]=Nc1ccccc1C[C@]1(C(N)=O)N=C(c2ccc(OCCCO)cc2)O[C@H]1c1ccccc1N=[N+]=[N-],0.873
20,COc1cc(CO)cc(I)c1O[C@H]1C=C(C(=O)NCCO)C[C@@H](NCc2ccc(F)cc2)[C@@H]1O,-0.918
21,CCCC[C@@H]1C[C@H]1[C@@H](NC(=O)c1cccs1)c1ccc(C(F)(F)F)cc1,-1.05
22,COCCOC(=O)N1C(=O)[C@@]2(c3cc(C#CC4=CCCCC4)ccc31)[C@H](C(N)=O)[C@H]1C(=O)O[C@H](c3ccccc3)[C@H](c3ccccc3)N1[C@@H]2c1ccccc1OCCO,-0.121
23,O=C1OCCC=C[C@H]2OC34C=CCN(Cn5nnc6ccccc65)C(=O)[C@H]3N(CCCCCCO)C(=O)[C@@H]4C12 (some centres undefined),0.646
24,Cc1ccc(S[C@]2(C(=O)O)CC(=O)N(Cc3cc(C(F)(F)F)cc(C(F)(F)F)c3)[C@@H]2c2ccc(CO)cc2)cc1,0.168

# Tested on: not listed separately
# Assay: small-molecule microarray binders of probe aWnt5a, primary screen, biochemical, biotinylated probe, 635/667 nm fluorescence (AID 1113);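 also: score merges 667 nm fluorescence intensity with signal-to-noise per printed feature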
# Conditions: higher = more signal
row,SMILES,composite z-score
1,CCOC(=O)C[C@H]1[C@H](OC(=O)c2ccccc2-c2ccccc2)[C@@H](NC(=O)c2ccc(-c3ccccc3)cc2)c2cc(OCCCO)ccc2N1C(=O)c1ccc2ccccc2n1,-0.0445
2,C=CCC(OC(C)=O)[C@@H]1[C@@H](N(Cc2ccc(-c3ccccc3)cc2)C(=O)Cc2ccc(F)cc2)c2cc(OCCCO)ccc2N1C(=O)Cc1ccc(OC)cc1 (some centres undefined),-0.0478
3,O=C(NCC(F)(F)F)[C@@H]1c2ccccc2C(=O)N(Cc2ccc(OC(F)(F)F)cc2)[C@H]1c1ccc(CO)cc1,-0.0704
4,COC(=O)CCCCCCC(=O)Nc1ccc(NC(=O)CCCC[P+](c2ccccc2)(c2ccccc2)c2ccccc2)cc1,-0.0751
5,CCCCCCc1nc(C2CC2)cc2c1[Si](C(C)C)(C(C)C)OC2,-0.184
6,O=C1O[C@H](c2ccccc2)[C@H](c2ccccc2)N2[C@H]1[C@@H](C(=O)Nc1nc3ccccc3s1)[C@]1(C(=O)Nc3ccccc31)[C@H]2c1ccc(OCCO)cc1,-0.16
7,C=C(/C(=C/C[C@H](OC(=O)c1ccncc1)c1ccc(CO)o1)c1cc(C(=O)OC)ccc1OC)C(C)C,0.0037
8,CN(C)C(=O)[C@@]1(CCS(=O)(=O)c2ccccc2)N=C(c2ccc(OCCCO)cc2)O[C@H]1c1ccccc1,0.16
9,O=C1OCCC/C=C\[C@H]2OC34C=CCN(CCN5CCOCC5)C(=O)[C@H]3N(CCCCCCO)C(=O)[C@@H]4C12 (some centres undefined),-0.18
10,O=C1C2C=CC(C(O)c3ccc(Br)cc3)N(Nc3ccccc3F)C2C(=O)N1c1ccccc1 (centres undefined),-0.0718
11,CCCCC(=C=CC[C@@H](O)c1ccccc1OCCO)C[C@@H](O)COCc1ccccc1,0.384
12,O=C1O[C@@H](c2ccccc2)[C@@H](c2ccccc2)N2[C@@H](c3ccc(O)cc3)[C@]3(C(=O)Nc4ccc(C#CC5=CCCCC5)cc43)[C@@H](C(=O)NC[C@H](O)c3ccccc3)[C@H]12,0.0964
13,NC(=O)NCC#Cc1ccc2c(c1)[C@]1(C(=O)N2)[C@H](C(=O)NC[C@H](O)c2ccccc2)[C@H]2C(=O)O[C@H](c3ccccc3)[C@H](c3ccccc3)N2[C@@H]1c1ccc(OCCO)cc1,-0.143
14,CC(C)N1CC=CC23O[C@@H]4C=CCOC(=O)[C@@H]4[C@H]2C(=O)N(CCCO)[C@@H]3C1=O (some centres undefined),-0.18
15,N#Cc1ccc(C(O)C2C=CC3C(=O)N(c4ccccc4)C(=O)C3N2Nc2ccccc2)cc1 (centres undefined),0.0357
16,CCCCN1CC=CC23O[C@@H]4/C=C\CCC(C)OC(=O)C4[C@H]2C(=O)N(C(CO)C(C)C)[C@@H]3C1=O (some centres undefined),-0.0403
17,C=CCN1Cc2ccccc2[C@H]2OC(c3ccc(OCCCO)cc3)=N[C@@]2(CC=C)C1=O,-0.0478
18,CC(CO)N1C(=O)[C@@H]2[C@H]3C(=O)OCC=C[C@H]3OC23C=CCN(CCN2CCOCC2)C(=O)[C@@H]13 (some centres undefined),-0.144

row,SMILES,composite z-score
1,CCCCCCc1nc(-c2cc(C)c(OC)c(C)c2)c(C)c2c1[Si](C(C)C)(C(C)C)OC2,-0.0445
2,C=C(COC)/C(=C/C[C@H](OC(=O)c1ccncc1)c1ccccc1OCCO)c1cnc2ccccc2c1,-0.0405
3,CO[C@H]1O[C@H](CO)[C@@H](OC(=O)Nc2ccc3c(c2)OCO3)[C@H](OC(=O)c2cc3ccccc3[nH]2)[C@H]1OC(=O)c1cc2ccccc2[nH]1,-0.168
4,O=C1N(Cc2ccccc2)c2ccccc2[C@@H]2OC(c3ccc(OCCCO)cc3)=N[C@]12Cc1ccccc1,0.0037
5,CCOC(=O)c1ccc(NC(=O)O[C@H]2[C@H](OC(=O)Nc3ccc4c(c3)OCO4)[C@@H](OC(=O)Nc3ccc4c(c3)OCO4)[C@@H](OC)O[C@@H]2CO)cc1,0.0321
6,C=CCC(OC(C)=O)[C@@H]1[C@@H](N(Cc2cccc3ccccc23)C(=O)Cc2ccc(OC)cc2)c2cc(OCCCO)ccc2N1C(=O)c1ccc2ccccc2n1 (some centres undefined),0.0132
7,COCCCNC(=O)[C@@]1(Cc2ccccc2CN=[N+]=[N-])N=C(c2ccc(OCCCO)cc2)O[C@H]1c1ccccc1,0.0257
8,COC(=O)[C@@]1(Cc2ccccc2)[C@H]2c3cc(C(=O)N(C)C)n(CCc4ccc(O)c(OC)c4)c3C[C@H]2CN1C(=O)c1ccccc1,0.583
9,CN1C(=O)C2C=CC(C(O)COCc3ccccc3)N(N(c3ccccc3)c3ccccc3)C2C1=O (centres undefined),0.0915
10,CC(c1ccccc1)C(O)C1C=CC2C(=O)N(c3ccccc3)C(=O)C2N1Nc1ccc([N+](=O)[O-])cc1 (centres undefined),-0.001
11,[N-]=[N+]=NCc1ccccc1[C@H]1OC(c2ccc(OCCCO)cc2)=N[C@@]1(CCS(=O)(=O)c1ccccc1)C(=O)N1CCCCC1,0.16
12,[N-]=[N+]=Nc1ccccc1C[C@]1(C(N)=O)N=C(c2ccc(OCCCO)cc2)O[C@H]1c1ccccc1N=[N+]=[N-],0.0799
13,COc1cc(CO)cc(I)c1O[C@H]1C=C(C(=O)NCCO)C[C@@H](NCc2ccc(F)cc2)[C@@H]1O,-0.202
14,CCCC[C@@H]1C[C@H]1[C@@H](NC(=O)c1cccs1)c1ccc(C(F)(F)F)cc1,-0.0334
15,COCCOC(=O)N1C(=O)[C@@]2(c3cc(C#CC4=CCCCC4)ccc31)[C@H](C(N)=O)[C@H]1C(=O)O[C@H](c3ccccc3)[C@H](c3ccccc3)N1[C@@H]2c1ccccc1OCCO,0.0839
16,O=C1OCCC=C[C@H]2OC34C=CCN(Cn5nnc6ccccc65)C(=O)[C@H]3N(CCCCCCO)C(=O)[C@@H]4C12 (some centres undefined),-0.208
17,Cc1ccc(S[C@]2(C(=O)O)CC(=O)N(Cc3cc(C(F)(F)F)cc(C(F)(F)F)c3)[C@@H]2c2ccc(CO)cc2)cc1,-0.226
